{"source": "ChEMBL document CHEMBL4513216", "about": "“Probing the Open Global Health Chemical Diversity Library for Multistage-Active Starting Points for Next-Generation Antimalarials” (ACS Infect Dis, 2020)", "note": "Among all 69,000 compounds or so, about 8,600 (12%) showed an effect of 50% or more. This is one part of a sample in which strong results are shown more often than they occur."}
{"tested_on": "Plasmodium berghei", "experiment": "Screen against P. berghei liver stage (PbLuc), transformed with Luciferase, at 10uM", "format": "functional, HepG2", "details": "tested at 10 uM", "units": {"INHIBITION": "%"}}
{"smiles": "Cc1ccc(-c2nc(CC(=O)NCC3CCCOC3)cs2)o1", "note": "(stereo unspecified)", "INHIBITION": 44.3}
{"smiles": "Cc1cc2n(n1)CC(CNCc1cnn(C)c1)CN2", "note": "(stereo unspecified)", "INHIBITION": 33.7}
{"smiles": "Cc1cc(CC(C)Nc2ncnc3cccc(F)c23)[nH]n1", "note": "(stereo unspecified)", "INHIBITION": 19.3}
{"smiles": "OC1CN(c2nc3c(C(F)(F)F)cccc3s2)C1", "INHIBITION": -40}
{"smiles": "CCS(=O)(=O)CC(=O)NC(C)c1ccc(OCCC(C)C)cc1", "note": "(stereo unspecified)", "INHIBITION": 15.4}
{"smiles": "Cc1nc(C)n(CC2CCCCN2CC(=O)N(C)Cc2ccco2)n1", "note": "(stereo unspecified)", "INHIBITION": 28.6}
{"smiles": "COCc1ccccc1CNC(=O)CNc1cccc(Cl)c1OC", "INHIBITION": -28.2}
{"smiles": "CC(C)Nc1ncnc2c1CCN(C(=O)N1CCOCC1)CC2", "INHIBITION": 75.4}
{"smiles": "COc1c(C2CCCN2CC(=O)Nc2nccs2)c(C)nn1C", "note": "(stereo unspecified)", "INHIBITION": -24.7}
{"smiles": "Cc1ccc(CN(C)C(=O)CNC(=O)N2CCc3ccccc3C2)o1", "INHIBITION": -1.45}
{"smiles": "Cn1c(C2CCCN2C(=O)CN2CCCC2=O)nc2ccccc21", "note": "(stereo unspecified)", "INHIBITION": 24.7}
{"smiles": "CCN(Cc1noc(C)n1)C(=O)CCn1c(C)cc2ccccc21", "INHIBITION": 58.5}
{"smiles": "CC(C(=O)NC1CCN(C)CC1)n1nc(C(F)(F)F)c(Cl)c1C1CC1", "note": "(stereo unspecified)", "INHIBITION": 82.4}
{"smiles": "CCOc1ccnc(N2CCN(C(=O)c3cccnc3)CC2)n1", "INHIBITION": 15.5}
{"smiles": "COc1ccc(CN2CC[C@H](NC(C)=O)[C@@H](O)CC2)c(OC)c1", "INHIBITION": 35.3}
{"smiles": "CNC(=O)c1cccc(CN2CCN(c3ccncc3)CC2)c1", "INHIBITION": 35.1}
{"smiles": "Cc1cccc(CN(Cc2ccccn2)S(=O)(=O)N(C)C)c1", "INHIBITION": -1.38}
{"smiles": "O=C(NCCCOc1cccnc1)c1cn(Cc2ccccc2F)nn1", "INHIBITION": 12.9}
{"smiles": "Cc1cc(C[C@@H]2CCC[C@H]2NCc2cc(C)c(O)c(C)c2)on1", "INHIBITION": 26.7}
{"smiles": "CCc1ccc(C2COCCN2C(=O)Nc2ccc(C(N)=O)c(Cl)c2)o1", "note": "(stereo unspecified)", "INHIBITION": 78.3}
{"smiles": "CCOCC(=O)N1C[C@@H](O)[C@H](N2CCN(c3ccccc3)CC2)C1", "INHIBITION": -3.25}
{"smiles": "COc1cccc(-c2nccnc2C2CCN(C(C)=O)CC2)c1", "INHIBITION": 57.4}
{"smiles": "COc1ccc(F)cc1S(=O)(=O)N1CCN(CCn2ccnc2)CC1", "INHIBITION": 18.2}
{"smiles": "O=C(Nc1ccc(Cl)cn1)C1CCCN(CCc2ccncc2)C1", "note": "(stereo unspecified)", "INHIBITION": 74.4}
{"smiles": "COc1cccc(-n2cc(CN(C)Cc3ccnc(C(C)C)n3)cn2)c1", "INHIBITION": 15.005}
{"smiles": "CC(NC(=O)Nc1cccnc1N1CCCC1)c1ccn(C)c1", "note": "(stereo unspecified)", "INHIBITION": 62.6}
{"smiles": "CCn1cc2c(n1)C(COC)CN(Cc1ccoc1)C2", "note": "(stereo unspecified)", "INHIBITION": 58.7}
{"smiles": "CN(Cc1ccc(Cl)s1)C1CCCN(c2cccnn2)C1", "note": "(stereo unspecified)", "INHIBITION": 17.4}
{"smiles": "O=C(O)c1ccn(-c2ccc(NC(=O)c3ccccc3Cl)cc2)n1", "INHIBITION": 46.1}
{"smiles": "c1cnc(N2CCC3(CCN(CC4CCOC4)C3)CC2)nc1", "note": "(stereo unspecified)", "INHIBITION": 34.7}
{"smiles": "CC(=O)N1CCC(c2cncc(N3CCOCC3)n2)CC1", "INHIBITION": 41.5}
{"smiles": "CC(C)NC(=O)CC1COC2(CCN(Cc3ccccc3)CC2)C1", "note": "(stereo unspecified)", "INHIBITION": 21.6}
{"smiles": "COc1c(CNCc2ccc(N3CCCC3)nc2)c(C(C)C)nn1C", "INHIBITION": 7.95}
{"smiles": "CS(=O)(=O)N1C[C@H](C(=O)Nc2cccnc2)C[C@H]2OCC[C@H]21", "INHIBITION": 30.5}
{"smiles": "Cc1noc(C)c1CCC(=O)N1CCn2cccc2C1C", "note": "(stereo unspecified)", "INHIBITION": -19.7}
{"smiles": "COc1ccccc1CNC(Cc1cccs1)c1nc(C)c(C)s1", "note": "(stereo unspecified)", "INHIBITION": 55.6}
{"smiles": "CN(Cc1cccc(F)c1)S(=O)(=O)N1CCOCC1", "INHIBITION": -26.1}
{"smiles": "O=C(O)CCC(=O)Nc1nn(Cc2ccc(F)cc2)cc1Cl", "INHIBITION": 46.6}
{"smiles": "COCc1c(Cl)cccc1NC(=O)CNC(=O)C(C)(C)C", "INHIBITION": -17.8}
{"smiles": "c1cncc(C2COC3(CCN(Cc4ccsc4)CC3)C2)c1", "note": "(stereo unspecified)", "INHIBITION": 46.1}
{"smiles": "COCCCNC(=O)Cc1cc(-c2ccc(Cl)cc2)on1", "INHIBITION": 53.7}
{"smiles": "CN(C(=O)CCc1ccncc1)C1CCCN(CCc2ccccc2)C1", "note": "(stereo unspecified)", "INHIBITION": -8.07}
{"smiles": "Cc1n[nH]cc1C(=O)N1CCCC(n2nnc3cc(F)ccc32)C1", "note": "(stereo unspecified)", "INHIBITION": 21}
{"smiles": "CC(CS(C)(=O)=O)N(C(=O)c1ccc(Cl)s1)C1CC1", "note": "(stereo unspecified)", "INHIBITION": 52.1}
{"smiles": "Cc1cccc(OC2CCN(c3ncc(C#N)cc3Cl)CC2)n1", "INHIBITION": 12.4}
{"smiles": "COC(=O)CNC(=O)c1sccc1N(C)S(=O)(=O)c1ccc(Cl)cc1", "INHIBITION": 20.1}
{"smiles": "CC(=O)N1CCn2c(nnc2C2CCCCN2C(C)=O)C1", "note": "(stereo unspecified)", "INHIBITION": -55}
{"smiles": "COC(=O)CCn1ccc(=O)c2cc(OC)ccc21", "INHIBITION": -80.3}
{"smiles": "CC(Cc1ccco1)NC(=O)NCc1ncnn1C", "note": "(stereo unspecified)", "INHIBITION": 86.2}
{"smiles": "O=C(O)c1cccnc1CN1CCCCC1CCc1cccs1", "note": "(stereo unspecified)", "INHIBITION": 5.78}
{"smiles": "CN(Cc1nccn1C)C1CCCN(Cc2noc(C3CC3)n2)C1", "note": "(stereo unspecified)", "INHIBITION": -25.8}
{"smiles": "Cc1cccc(-n2ncc3c2CCCC3NCc2cccc(O)c2)c1C", "note": "(stereo unspecified)", "INHIBITION": 31.9}
{"smiles": "Cc1ncc(CN2CCCC2c2ccc(C(=O)NCc3ccoc3)s2)s1", "note": "(stereo unspecified)", "INHIBITION": 37.4}
{"smiles": "CCN(Cc1ccncc1)C(=O)CCn1c(C)cc2ccccc21", "INHIBITION": 14.9}
{"smiles": "O=C1COC2(CCN(Cc3cccs3)CC2)CN1c1ccsc1", "INHIBITION": 21.1}
{"smiles": "Cc1ccccc1-c1cncc(C2CCN(CCO)CC2)n1", "INHIBITION": 38.2}
{"smiles": "CCc1nccn1CC1CCCN1S(=O)(=O)N1CCCOCC1", "note": "(stereo unspecified)", "INHIBITION": -9.39}
{"smiles": "CN(CCCc1n[nH]c(N)c1C#N)C(=O)NC1CC1", "INHIBITION": 23.6}
{"smiles": "COc1cc(C)c(C(C)Nc2ncc(C(N)=O)cc2Cl)cc1OC", "note": "(stereo unspecified)", "INHIBITION": -37.7}
{"smiles": "CCN(Cc1ccccc1)Cc1nc2c(cnn2C)c(=O)[nH]1", "INHIBITION": -51.5}
{"smiles": "Cc1nnc2ccc(OCCNS(C)(=O)=O)nn12", "INHIBITION": 5.91}
{"smiles": "CCC(CC)NC(=O)c1cccnc1-n1cccn1", "INHIBITION": 55.9}
{"smiles": "COc1ccc(C(C)N(C)Cc2c(C(C)(C)C)[nH]c3ncccc23)cc1", "note": "(stereo unspecified)", "INHIBITION": -19}
{"smiles": "CCc1ccc(C2CC(=O)Nc3c2c(=O)[nH]n3C(C)C)cc1", "note": "(stereo unspecified)", "INHIBITION": 79.7}
{"smiles": "CC(C)C(=O)NCCC(=O)N1CCN(c2ccccn2)CC1", "INHIBITION": 24.1}
{"smiles": "Nc1nc2c(s1)C(c1c(F)cccc1Cl)CC(=O)N2", "note": "(stereo unspecified)", "INHIBITION": 30}
